# Experimental data: PubChem BioAssay (EPA / NIEHS)
# The source made the active and inactive calls. How the source made its calls: active means hit-call score of the fitted dose curve at least 0.9, where 1 is the maximum; inactive means score below 0.9.
# Assays:
# [1] = target: CCAAT/enhancer-binding protein beta (Homo sapiens) (UniProt P17676); assay: ATG_C_EBP_CIS: Attagene CIS-FACTORIAL HepG2 Assay for human CCAAT/Enhancer Binding Protein (C/EBP) beta (AID 2282927); conditions: HepG2 Attagene cis-factorial transcription factor reporter; actives raise or lower the signal
# Sequence of CCAAT/enhancer-binding protein beta (Homo sapiens) (P17676 whole entry, looked up): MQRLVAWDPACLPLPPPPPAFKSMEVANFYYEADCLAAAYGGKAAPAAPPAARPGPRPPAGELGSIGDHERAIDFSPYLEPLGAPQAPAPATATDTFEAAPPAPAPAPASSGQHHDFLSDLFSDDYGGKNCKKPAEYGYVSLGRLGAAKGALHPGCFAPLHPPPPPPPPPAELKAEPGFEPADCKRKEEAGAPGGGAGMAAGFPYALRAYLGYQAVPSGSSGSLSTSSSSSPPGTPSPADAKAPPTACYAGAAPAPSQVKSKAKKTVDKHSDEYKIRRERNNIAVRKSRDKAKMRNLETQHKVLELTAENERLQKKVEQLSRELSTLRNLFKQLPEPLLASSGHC
# Method in brief: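 HepG2, transient MRTU transfection, 24 h treatment. RT-PCR plus CE fluorescence; DMSO negative control, bidirectional fit.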
# [2] = ATG_CMV_CIS: Attagene CIS-FACTORIAL HepG2 Assay for human CMV (Internal Marker) (AID 2282928); conditions: HepG2 CMV promoter reporter, transcription factor profiling; actives raise or lower the signal;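 further: endpoint acts as a background internal control marker rather than a target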
# Method in brief: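 After transient transfection of HepG2 with reporter transcription units driven by cis-regulatory promoters, cells receive test chemical for 24 h. Labeled reporter amplicons, digested with HpaI, are sized and quantified by capillary electrophoresis against DMSO.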
# [3] = ATG_AP_2_CIS: Attagene CIS-FACTORIAL HepG2 Assay for human Activator Protein 2 (AP-2) (AID 2282932); conditions: HepG2 AP-2 cis-reporter, Attagene transcription factor profiling; actives raise or lower the signal
# Method in brief: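 Multiplexed mRNA reporter assay in HepG2: cis-regulated units report endogenous factor activity after 24 h treatment. Fluorescence from capillary electrophoresis of RT-PCR products gives the signal, with DMSO as baseline.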
# [4] = ATG_BRE_CIS: Attagene CIS-FACTORIAL HepG2 Assay for human Bone Morphogenetic Protein (BMP) Response Element (BRE) (AID 2282933); conditions: HepG2 BMP response element reporter, Attagene transcription factor profiling; actives raise or lower the signal
# Method in brief: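 A HepG2 multiplex reporter system measured inducible reporter mRNA 24 h post-dosing. Detection: RT-PCR, 6-FAM primer extension, HpaI digestion, capillary electrophoresis. Activity fitted bidirectionally relative to DMSO.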
# [5] = target: Transcription factor E2F1 (Homo sapiens) (UniProt Q01094); assay: ATG_E2F_CIS: Attagene CIS-FACTORIAL HepG2 Assay for human E2F Transcription Factor 1 (AID 2282935); conditions: HepG2 Attagene cis-reporter, E2F reporter RNA transcripts; actives raise or lower the signal
# Sequence of Transcription factor E2F1 (Homo sapiens) (Q01094 whole entry, looked up): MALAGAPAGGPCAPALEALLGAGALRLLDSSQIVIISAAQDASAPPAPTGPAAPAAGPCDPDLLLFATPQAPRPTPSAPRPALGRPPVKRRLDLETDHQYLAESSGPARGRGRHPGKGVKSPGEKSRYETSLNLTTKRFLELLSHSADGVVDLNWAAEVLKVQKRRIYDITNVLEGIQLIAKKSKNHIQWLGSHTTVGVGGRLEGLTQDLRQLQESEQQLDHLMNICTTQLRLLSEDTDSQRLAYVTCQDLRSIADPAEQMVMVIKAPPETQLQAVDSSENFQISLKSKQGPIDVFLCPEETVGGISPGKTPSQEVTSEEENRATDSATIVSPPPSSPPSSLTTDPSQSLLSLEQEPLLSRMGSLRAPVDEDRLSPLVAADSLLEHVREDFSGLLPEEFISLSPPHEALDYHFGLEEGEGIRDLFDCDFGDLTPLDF
# Method in brief: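 Measures reporter transcript levels via RT-PCR with capillary electrophoresis detection in HepG2 cells harboring cis-regulated reporter units; 24 h post-dose; bidirectional curve fitting with DMSO as baseline.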
# [6] = ATG_E_Box_CIS: Attagene CIS-FACTORIAL HepG2 Assay for human Enhancer Box (E-box) (AID 2282936); conditions: HepG2 E-box cis-reporter transcription, actives raise or lower the signal
# Method in brief: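 First, HepG2 cells receive multiple cis-regulated reporter constructs by transient transfection. Next, chemicals are applied for 24 h. Finally, reporter mRNA is quantified via RT-PCR and capillary electrophoresis, with DMSO as baseline.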
# [7] = ATG_M_61_CIS: Attagene CIS-FACTORIAL HepG2 Assay for M61 Transcription Factor (Internal Marker) (AID 2282937); conditions: HepG2 Attagene CIS-FACTORIAL M61 internal marker reporter; actives raise or lower the signal
# Method in brief: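 Readout is reporter mRNA by RT-PCR, fluorescent primer extension and capillary electrophoresis, with gain or loss fitted relative to DMSO. Transfected HepG2 cells carrying endogenous-TF-driven cis reporters were exposed to chemicals for 24 hours.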
# [8] = ATG_EGR_CIS: Attagene CIS-FACTORIAL HepG2 Assay for human Early Growth Response 1 (EGR1) (AID 2282938); conditions: HepG2 Attagene CIS-FACTORIAL EGR reporter mRNA; actives raise or lower the signal
# Method in brief: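 After 24 h compound exposure, RNA from reporter-transfected HepG2 cells was reverse-transcribed, PCR-amplified, fluorescently labelled and resolved by capillary electrophoresis. EGR1 reporter transcript changes, up or down, were fitted against DMSO, reflecting endogenous transcription-factor activity.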
# [9] = ATG_M_19_CIS: Attagene CIS-FACTORIAL HepG2 Assay for M19 Transcription Factor (Internal Marker) (AID 2282939); conditions: HepG2 Attagene CIS-FACTORIAL M19 internal marker reporter; actives raise or lower the signal
# Method in brief: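 Chemical-treated HepG2 (24 h) with MRTU constructs; reporter transcripts detected by fluorescent RT-PCR fragment analysis on capillary electrophoresis. Internal background marker, DMSO as baseline.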
# [10] = ATG_FoxO_CIS: Attagene CIS-FACTORIAL HepG2 Assay for human Forkhead box O (FoxO) (AID 2282943); conditions: HepG2 Attagene cis-reporter, FoxO element, mRNA; actives raise or lower the signal
# Method in brief: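 Transfected HepG2 reporter cells exposed to test chemical for 24 h; reporter RNA measured by reverse transcription, PCR and fluorescent capillary electrophoresis; curves fitted for increases and decreases against DMSO.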
# [11] = ATG_GATA_CIS: Attagene CIS-FACTORIAL HepG2 Assay for human GATA Binding Protein (AID 2282944); conditions: HepG2 GATA cis-element reporter, Attagene multiplex mRNA; actives raise or lower the signal
# Method in brief: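 Transfected cis-reporter HepG2 cells were treated with chemicals for 24 hours. Total RNA was then converted to cDNA, amplified with reporter-specific primers and analysed by fluorescent capillary electrophoresis, using DMSO-treated wells as baseline.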
# [12] = ATG_GLI_CIS: Attagene CIS-FACTORIAL HepG2 Assay for human Zinc Finger Protein GLI1 (AID 2282945); conditions: HepG2, Attagene cis-factorial reporter mRNA, GLI element; actives raise or lower the signal
# Method in brief: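 Transiently transfected HepG2 cells report endogenous transcription factor activity via cis-element-driven reporter units. After 24 h compound exposure, reporter mRNA was measured by RT-PCR with capillary electrophoresis; bidirectional fitting against DMSO baseline.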
# [13] = ATG_ISRE_CIS: Attagene CIS-FACTORIAL HepG2 Assay for human Interferon Regulatory Factor 1 (IRF1) binding to an Interferon-Stimulated Response Element (ISRE) (AID 2282948); conditions: HepG2 ISRE cis-reporter (Attagene), mRNA transcription readout; actives raise or lower the signal
# Method in brief: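 Cell-based cis-reporter assay; HepG2; 24 h exposure; reporter mRNA by RT-PCR plus capillary electrophoresis fluorescence; activity in either direction scored relative to DMSO.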
# [14] = ATG_M_32_CIS: Attagene CIS-FACTORIAL HepG2 Assay for M32 Transcription Factor (Internal Marker) (AID 2282949); conditions: HepG2 Attagene cis-factorial M32 reporter, mRNA; actives raise or lower the signal;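 further: background control marker of the multiplexed CIS panel rather than a real target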
# Method in brief: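 Following 24 h chemical exposure of HepG2 cells transiently expressing cis-promoter reporter constructs, reporter transcript levels were determined by RT-PCR with fluorescent labelling and capillary electrophoresis, then fitted bidirectionally against DMSO.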
# [15] = ATG_M_06_CIS: Attagene CIS-FACTORIAL HepG2 Assay for M06 Transcription Factor (Internal Marker) (AID 2282950); conditions: HepG2 Attagene CIS-FACTORIAL M06 internal marker reporter; actives raise or lower the signal
# Method in brief: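 Cells (HepG2, transiently carrying cis-driven reporter units) receive chemical for 24 h before RNA isolation. Reporter cDNA is PCR-amplified, FAM-labelled by primer extension, HpaI-digested and sized on a capillary analyser.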
# [16] = ATG_MRE_CIS: Attagene CIS-FACTORIAL HepG2 Assay for human Metal Responsive Element (MRE) (AID 2282954); conditions: HepG2 MRE cis-reporter transcription, Attagene multiplex; actives raise or lower the signal
# Method in brief: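 Fluorescent reporter fragments separated by capillary electrophoresis give mRNA induction for the MRE unit after 24 h treatment of transfected HepG2 cells. Endogenous transcription-factor activity is read; DMSO serves as negative control and baseline.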
# [17] = ATG_PXRE_CIS: Attagene CIS-FACTORIAL HepG2 Assay for human Pregnane X Receptor Element (PXRE) (AID 2282957); conditions: HepG2 Attagene CIS-FACTORIAL PXRE reporter, mRNA; actives raise or lower the signal
# Method in brief: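 Cells: HepG2, transiently transfected reporter units under cis promoter control. Exposure: 24 h. Detection: reporter mRNA via RT-PCR/CE fluorescence; bidirectional fitting, DMSO-referenced.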
# [18] = ATG_Sox_CIS: Attagene CIS-FACTORIAL HepG2 Assay for human SRY-box transcription factor (SOX) (AID 2282960); conditions: HepG2 Attagene cis-factorial SOX reporter, mRNA; actives raise or lower the signal
# Method in brief: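 Reporter transcripts, measured by RT-PCR and capillary electrophoresis of labelled fragments, report endogenous SOX transcription factor activity. Transiently transfected human HepG2 cells receive chemical for 24 h; changes in either direction are fitted relative to DMSO.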
# [19] = target: Transcription factor Sp1 (Homo sapiens) (UniProt P08047); assay: ATG_Sp1_CIS: Attagene CIS-FACTORIAL HepG2 Assay for human Specificity Protein 1 (Sp1) (AID 2282961); conditions: HepG2 Sp1 cis-reporter transcription, actives raise or lower the signal
# Sequence of Transcription factor Sp1 (Homo sapiens) (P08047 whole entry, looked up): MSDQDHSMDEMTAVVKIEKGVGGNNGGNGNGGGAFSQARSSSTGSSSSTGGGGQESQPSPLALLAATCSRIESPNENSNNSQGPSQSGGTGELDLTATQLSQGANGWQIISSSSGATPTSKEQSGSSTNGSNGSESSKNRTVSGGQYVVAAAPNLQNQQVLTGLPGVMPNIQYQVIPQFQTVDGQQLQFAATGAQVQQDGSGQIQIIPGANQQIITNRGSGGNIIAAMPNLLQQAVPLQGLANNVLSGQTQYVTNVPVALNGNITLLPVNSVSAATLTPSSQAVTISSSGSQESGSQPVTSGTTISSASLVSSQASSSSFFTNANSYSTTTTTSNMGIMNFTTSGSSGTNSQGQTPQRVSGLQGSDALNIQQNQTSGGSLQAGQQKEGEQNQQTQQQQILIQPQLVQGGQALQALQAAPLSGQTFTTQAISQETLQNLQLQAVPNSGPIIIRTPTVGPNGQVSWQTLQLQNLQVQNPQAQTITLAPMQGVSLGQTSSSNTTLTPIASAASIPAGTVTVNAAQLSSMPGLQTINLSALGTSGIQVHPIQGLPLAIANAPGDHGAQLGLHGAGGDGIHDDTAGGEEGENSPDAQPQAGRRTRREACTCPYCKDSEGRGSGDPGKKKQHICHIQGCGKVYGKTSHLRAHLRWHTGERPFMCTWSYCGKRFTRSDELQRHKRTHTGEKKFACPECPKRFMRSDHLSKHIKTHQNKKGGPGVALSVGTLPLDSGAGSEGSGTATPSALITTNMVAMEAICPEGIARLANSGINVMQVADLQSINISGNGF
# Method in brief: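 Read-out is reporter transcript level, measured by RT-PCR and fluorescent capillary electrophoresis after 24 h chemical treatment. System: transiently transfected HepG2 cells reporting endogenous transcription factor activity; gain or loss fitted against DMSO baseline.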
# [20] = ATG_SREBP_CIS: Attagene CIS-FACTORIAL HepG2 Assay for human Sterol Regulatory Element Binding (SREBP) (AID 2282962); conditions: HepG2 Attagene cis-factorial SREBP reporter, mRNA; actives raise or lower the signal
# Method in brief: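 mRNA induction of transfected cis-promoter reporters in HepG2 cells, 24 h post-dose. Detection: RT-PCR with 6-FAM-labelled products, HpaI digest, capillary electrophoresis. DMSO served as negative control and baseline.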
smiles,measurement,setting,value
Cc1ccccc1S(N)(=O)=O,outcome,[1],inactive
same,outcome,[2],inactive
same,outcome,[3],inactive
same,outcome,[4],inactive
same,outcome,[5],inactive
same,outcome,[6],inactive
same,outcome,[7],inactive
same,outcome,[8],inactive
same,outcome,[9],inactive
same,outcome,[10],inactive
same,outcome,[11],inactive
same,outcome,[12],inactive
same,outcome,[13],inactive
same,outcome,[14],inactive
same,outcome,[15],inactive
same,outcome,[16],inactive
same,outcome,[17],inactive
same,outcome,[18],inactive
same,outcome,[19],inactive
same,outcome,[20],inactive
CC(C)=CCOC(=O)c1ccccc1,outcome,[1],inactive
same,outcome,[2],inactive
same,outcome,[3],inactive
same,outcome,[4],inactive
same,outcome,[5],inactive
same,outcome,[6],inactive
same,outcome,[7],inactive
same,outcome,[8],inactive
same,outcome,[9],inactive
same,outcome,[10],inactive
same,outcome,[11],inactive
same,outcome,[12],inactive
same,outcome,[13],inactive
same,outcome,[14],inactive
same,outcome,[15],inactive
same,outcome,[16],inactive
same,outcome,[17],inactive
same,outcome,[18],inactive
same,outcome,[19],inactive
same,outcome,[20],inactive
O=S(=O)(O)c1cccc2ccccc12,outcome,[1],inactive
same,outcome,[2],inactive
same,outcome,[3],inactive
same,outcome,[4],inactive
same,outcome,[5],inactive
same,outcome,[6],inactive
same,outcome,[7],inactive
same,outcome,[8],inactive
same,outcome,[9],inactive
same,outcome,[10],inactive
same,outcome,[11],inactive
same,outcome,[12],inactive
same,outcome,[13],inactive
same,outcome,[14],inactive
same,outcome,[15],inactive
same,outcome,[16],inactive
same,outcome,[17],inactive
same,outcome,[18],inactive
same,outcome,[19],inactive
same,outcome,[20],inactive
O=C(O)c1ccccc1C(=O)O,outcome,[1],inactive
same,outcome,[2],inactive
same,outcome,[3],inactive
same,outcome,[4],inactive
same,outcome,[5],inactive
same,outcome,[6],inactive
same,outcome,[7],inactive
same,outcome,[8],inactive
same,outcome,[9],inactive
same,outcome,[10],inactive
same,outcome,[11],inactive
same,outcome,[12],inactive
same,outcome,[13],inactive
same,outcome,[14],inactive
same,outcome,[15],inactive
same,outcome,[16],inactive
same,AC50,[17],28.3 µM (active)
same,outcome,[18],inactive
same,outcome,[19],inactive
same,outcome,[20],inactive
OCCOCCOCCOCCOCCO,outcome,[1],inactive
same,outcome,[2],inactive
same,outcome,[3],inactive
same,outcome,[4],inactive
same,outcome,[5],inactive
same,outcome,[6],inactive
same,outcome,[7],inactive
same,outcome,[8],inactive
same,outcome,[9],inactive
same,outcome,[10],inactive
same,outcome,[11],inactive
same,outcome,[12],inactive
same,outcome,[13],inactive
same,outcome,[14],inactive
same,outcome,[15],inactive
same,outcome,[16],inactive
same,outcome,[17],inactive
same,outcome,[18],inactive
same,outcome,[19],inactive
same,outcome,[20],inactive
CN(C)N=Nc1ccccc1,outcome,[1],inactive
same,outcome,[2],inactive
same,outcome,[3],inactive
same,outcome,[4],inactive
same,outcome,[5],inactive
same,outcome,[6],inactive
same,outcome,[7],inactive
same,outcome,[8],inactive
same,outcome,[9],inactive
same,outcome,[10],inactive
same,outcome,[11],inactive
same,outcome,[12],inactive
same,outcome,[13],inactive
same,outcome,[14],inactive
same,outcome,[15],inactive
same,outcome,[16],inactive
same,AC50,[17],48.3 µM (active)
same,outcome,[18],inactive
same,outcome,[19],inactive
same,outcome,[20],inactive
C=CCOCC(CC)(CO)COCC=C,outcome,[1],inactive
same,outcome,[2],inactive
same,outcome,[3],inactive
same,outcome,[4],inactive
same,outcome,[5],inactive
same,outcome,[6],inactive
same,outcome,[7],inactive
same,outcome,[8],inactive
same,outcome,[9],inactive
same,outcome,[10],inactive
same,outcome,[11],inactive
same,outcome,[12],inactive
same,outcome,[13],inactive
same,outcome,[14],inactive
same,outcome,[15],inactive
same,outcome,[16],inactive
same,AC50,[17],47.1 µM (active)
same,outcome,[18],inactive
same,outcome,[19],inactive
same,outcome,[20],inactive
